According to article PMC5540273 (PLoS ONE, 2017):
Several values for one entry are separate records, joined by “and”; a condition that tells them apart may be missing. Equal entries are not always repeated. Where two headings read alike, the source gives them in different places.

Experiments:
Settings in all cases: n = 1
CAMKK2 = tested on: CAMKK2
CASK = tested on: CASK
CDC2L1 = tested on: T1, CDC2L1
T1 construct: gene CDK11B

CDC2L2 = tested on: CDC2L2
CDC2L5 = tested on: T2, CDC2L5
T2 construct: gene CDK13

CDK11 = tested on: T3, CDK11
T3 construct: gene CDK19

CDK2 = tested on: CDK2
CDK3 = tested on: CDK3
CDK4-cyclinD1 = tested on: CDK4-cyclinD1
CDK4-cyclinD3 = tested on: CDK4-cyclinD3
CDK4 = tested on: CDK4
CDK5 = tested on: CDK5
CDK7 = tested on: CDK7
CDK8 = tested on: CDK8
CDK9 = tested on: CDK9
CDKL1 = tested on: CDKL1
CDKL2 = tested on: CDKL2
CDKL3 = tested on: CDKL3
CDKL5 = tested on: CDKL5
CHEK1 = tested on: CHEK1
[1] = concentration: 1 μM, replicates: in singlicate
[2] = concentration: 1 μM,replicates: in singlicate, 1 µM
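Also: KINOMEscan kinase panel screen.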

## Fc1cccc(COc2nnc(-c3ccc4c(c3)CCO4)o2)c1
CAMKK2; [1]
  %Inh: 0%
CASK; [1]
  %Inh: 10%
CDC2L1; [1]
  %Inh: 1%
CDC2L2; [1]
  %Inh: 0%
CDC2L5; [1]
  %Inh: 18%
CDK11; [1]
  %Inh: 16%
CDK2; [1]
  %Inh: 0%
CDK3; [1]
  %Inh: 4%
CDK4-cyclinD1; [1]
  %Inh: 9%
CDK4-cyclinD3; [1]
  %Inh: 0%
CDK4; [1]
  %Inh: 0%
CDK5; [1]
  %Inh: 0%
CDK7; [1]
  %Inh: 9%
CDK8; [1]
  %Inh: 19%
CDK9; [1]
  %Inh: 0%
CDKL1; [1]
  %Inh: 0%
CDKL2; [1]
  %Inh: 9%
CDKL3; [1]
  %Inh: 9%
CDKL5; [1]
  %Inh: 0%
CHEK1; [1]
  %Inh: 0%

## Cc1cc(N2Cc3ccccc3C2)nc(Nc2ccc(S(=O)(=O)N3CCOCC3)cc2)n1.Cl [GSK1669917]
CAMKK2; [1]
  %Inh: 0%
CASK; [1]
  %Inh: 7%
CDC2L1; [1]
  %Inh: 0%
CDC2L2; [1]
  %Inh: 23%
CDC2L5; [1]
  %Inh: 0%
CDK11; [1]
  %Inh: 0%
CDK2; [1]
  %Inh: 0%
CDK3; [1]
  %Inh: 0%
CDK4-cyclinD1; [1]
  %Inh: 0%
CDK4-cyclinD3; [1]
  %Inh: 0%
CDK4; [1]
  %Inh: 0%
CDK5; [1]
  %Inh: 0%
CDK7; [1]
  %Inh: 0%
CDK8; [1]
  %Inh: 33%
CDK9; [1]
  %Inh: 0%
CDKL1; [1]
  %Inh: 0%
CDKL2; [1]
  %Inh: 0%
CDKL3; [1]
  %Inh: 0%
CDKL5; [1]
  %Inh: 6%
CHEK1; [1]
  %Inh: 0%

## COc1cccc(NC(=O)NC2CCN(c3ccnc(Nc4ccc(F)cc4)n3)C2)c1 (stereo not shown) [GSK1379721]
CAMKK2; [1]
  %Inh: 14%
CASK; [1]
  %Inh: 7%
CDC2L1; [1]
  %Inh: 0%
CDC2L2; [1]
  %Inh: 14%
CDC2L5; [1]
  %Inh: 0%
CDK11; [1]
  %Inh: 59%
CDK2; [1]
  %Inh: 0%
CDK3; [1]
  %Inh: 18%
CDK4-cyclinD1; [1]
  %Inh: 0%
CDK4-cyclinD3; [1]
  %Inh: 0%
CDK4; [1]
  %Inh: 0%
CDK5; [1]
  %Inh: 0%
CDK7; [1]
  %Inh: 0%
CDK8; [1]
  %Inh: 61%
CDK9; [1]
  %Inh: 14%
CDKL1; [1]
  %Inh: 5%
CDKL2; [1]
  %Inh: 61%
CDKL3; [1]
  %Inh: 0%
CDKL5; [1]
  %Inh: 7%
CHEK1; [1]
  %Inh: 2%

## Clc1cc(Cl)cc(Nc2ccnc(Nc3cc(Cl)cc(Cl)c3)n2)c1 [GSK175726]
CAMKK2; [1]
  %Inh: 0%
CASK; [1]
  %Inh: 13%
CDC2L1; [1]
  %Inh: 5%
CDC2L2; [1]
  %Inh: 18%
CDC2L5; [1]
  %Inh: 0%
CDK11; [1]
  %Inh: 19%
CDK2; [1]
  %Inh: 0%
CDK3; [1]
  %Inh: 0%
CDK4-cyclinD1; [1]
  %Inh: 0%
CDK4-cyclinD3; [1]
  %Inh: 0%
CDK4; [1]
  %Inh: 11%
CDK5; [1]
  %Inh: 0%
CDK7; [1]
  %Inh: 5%
CDK8; [1]
  %Inh: 0%
CDK9; [1]
  %Inh: 13%
CDKL1; [1]
  %Inh: 11%
CDKL2; [1]
  %Inh: 32%
CDKL3; [1]
  %Inh: 0%
CDKL5; [1]
  %Inh: 0%
CHEK1; [1]
  %Inh: 0%

## CC(=O)Nc1nc2cnc(Nc3cc(NC(=O)c4cccc(CCC#N)c4)ccc3C)nc2s1
CAMKK2; [1]
  %Inh: 0%
CASK; [1]
  %Inh: 10%
CDC2L1; [1]
  %Inh: 6%
CDC2L2; [1]
  %Inh: 9%
CDC2L5; [1]
  %Inh: 36%
CDK11; [1]
  %Inh: 2%
CDK2; [1]
  %Inh: 3%
CDK3; [1]
  %Inh: 0%
CDK4-cyclinD1; [1]
  %Inh: 0%
CDK4-cyclinD3; [1]
  %Inh: 0%
CDK4; [1]
  %Inh: 2%
CDK5; [1]
  %Inh: 12%
CDK7; [1]
  %Inh: 39%
CDK8; [1]
  %Inh: 5%
CDK9; [1]
  %Inh: 0%
CDKL1; [1]
  %Inh: 0%
CDKL2; [1]
  %Inh: 29%
CDKL3; [1]
  %Inh: 0%
CDKL5; [1]
  %Inh: 4%
CHEK1; [1]
  %Inh: 0%

## NC(=O)c1nnc2ccccc2c1N
CAMKK2; [1]
  %Inh: 0%
CASK; [1]
  %Inh: 36%
CDC2L1; [1]
  %Inh: 7%
CDC2L2; [1]
  %Inh: 25%
CDC2L5; [1]
  %Inh: 11%
CDK11; [1]
  %Inh: 3%
CDK2; [1]
  %Inh: 6%
CDK3; [1]
  %Inh: 19%
CDK4-cyclinD1; [1]
  %Inh: 32%
CDK4-cyclinD3; [1]
  %Inh: 0%
CDK4; [1]
  %Inh: 0%
CDK5; [1]
  %Inh: 0%
CDK7; [1]
  %Inh: 14%
CDK8; [1]
  %Inh: 26%
CDK9; [1]
  %Inh: 15%
CDKL1; [1]
  %Inh: 44%
CDKL2; [1]
  %Inh: 1%
CDKL3; [1]
  %Inh: 17%
CDKL5; [1]
  %Inh: 9%
CHEK1; [1]
  %Inh: 0%

## Cn1cncc1-c1ccc2ncnc(Nc3ccc(OCc4ccccc4)cc3)c2c1 [GW320571]
CAMKK2; [1]
  %Inh: 0%
CASK; [1]
  %Inh: 0%
CDC2L1; [1]
  %Inh: 0%
CDC2L2; [1]
  %Inh: 0%
CDC2L5; [1]
  %Inh: 0%
CDK11; [1]
  %Inh: 10%
CDK2; [1]
  %Inh: 4%
CDK3; [1]
  %Inh: 2%
CDK4-cyclinD1; [1]
  %Inh: 0%
CDK4-cyclinD3; [1]
  %Inh: 13%
CDK4; [1]
  %Inh: 0%
CDK5; [1]
  %Inh: 3%
CDK7; [1]
  %Inh: 0%
CDK8; [1]
  %Inh: 29%
CDK9; [1]
  %Inh: 0%
CDKL1; [1]
  %Inh: 0%
CDKL2; [1]
  %Inh: 19%
CDKL3; [1]
  %Inh: 0%
CDKL5; [1]
  %Inh: 0%
CHEK1; [1]
  %Inh: 15%

## Fc1cc(Cl)ccc1Nc1ccnc2cc(-c3ccc(CN4CCCCC4)o3)ccc12 [GW560116]
CAMKK2; [1]
  %Inh: 22%
CASK; [1]
  %Inh: 2%
CDC2L1; [1]
  %Inh: 0%
CDC2L2; [1]
  %Inh: 20%
CDC2L5; [1]
  %Inh: 0%
CDK11; [1]
  %Inh: 0%
CDK2; [1]
  %Inh: 0%
CDK3; [1]
  %Inh: 5%
CDK4-cyclinD1; [1]
  %Inh: 4%
CDK4-cyclinD3; [1]
  %Inh: 0%
CDK4; [1]
  %Inh: 35%
CDK5; [1]
  %Inh: 0%
CDK7; [1]
  %Inh: 0%
CDK8; [1]
  %Inh: 28%
CDK9; [1]
  %Inh: 0%
CDKL1; [1]
  %Inh: 0%
CDKL2; [1]
  %Inh: 2%
CDKL3; [1]
  %Inh: 0%
CDKL5; [1]
  %Inh: 0%
CHEK1; [1]
  %Inh: 0%

## Cc1ccc(NC(=O)Nc2cccc(C(F)(F)F)c2)cc1 [GSK955403]
CAMKK2; 1 µM
  %Inh: 19%
CASK; 1 µM
  %Inh: 15%
CDC2L1; 1 µM
  %Inh: 3%
CDC2L2; 1 µM
  %Inh: 0%
CDC2L5; 1 µM
  %Inh: 0%
CDK11; 1 µM
  %Inh: 20%
CDK2; 1 µM
  %Inh: 0%
CDK3; 1 µM
  %Inh: 0%
CDK4-cyclinD1; 1 µM
  %Inh: 0%
CDK4-cyclinD3; 1 µM
  %Inh: 0%
CDK4; 1 µM
  %Inh: 0%
CDK5; 1 µM
  %Inh: 0%
CDK7; 1 µM
  %Inh: 12%
CDK8; 1 µM
  %Inh: 0%
CDK9; 1 µM
  %Inh: 0%
CDKL1; 1 µM
  %Inh: 14%
CDKL2; 1 µM
  %Inh: 0%
CDKL3; 1 µM
  %Inh: 4%
CDKL5; 1 µM
  %Inh: 0%
CHEK1; 1 µM
  %Inh: 5%

## CSc1nn2c(=O)cc(N3CCOCC3)nc2n1Cc1cccc(C(F)(F)F)c1C [GSK2363608]
CAMKK2; [2]
  %Inh: 14% and 0%
CASK; [2]
  %Inh: 19% and 16%
CDC2L1; [2]
  %Inh: 3% and 0%
CDC2L2; [2]
  %Inh: 25% and 0%
CDK11; [2]
  %Inh: 5% and 35%
CDK2; [2]
  %Inh: 6% and 0%
CDK3; [2]
  %Inh: 17% and 0%
CDK4-cyclinD3; [2]
  %Inh: 6% and 0%
CDK4; [2]
  %Inh: 15% and 0%
CDK7; [2]
  %Inh: 7% and 0%
CDK9; [2]
  %Inh: 7% and 0%
CDKL2; [2]
  %Inh: 17% and 30%
CHEK1; [2]
  %Inh: 4% and 11%
